Experiment [1] in a line: antimalarial activity against Dd2 strain (AID 2302;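 active = growth inhibition above 50% at the single 2 µM test dose, taken to imply half-maximal potency below 2 µM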;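 also: 0% = DMSO untreated growth and 100% = chloroquine plus artemisinin killed control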). As to conditions: P. falciparum Dd2 in RBCs, LDH growth readout, 72 h; at 2 µM; stronger effect = higher value.
Experiment [2] is described as follows: human hepatoma cell viability loss – ATP luminescence, cytotoxicity control for P. falciparum antimalarial project, primary screen (AID 2303;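 active = inhibition above 50%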;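 also: 0% = DMSO wells and 100% = digitonin-killed cells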). The following applies: HepG2 viability, 24-48 h, at 10 µM, stronger effect = higher value.
The target in experiment [3] is L-lactate dehydrogenase (Plasmodium falciparum (isolate CDC / Honduras)) (UniProt Q27743). Briefly: PfLDH activity inhibition – cell lysate, 3D7 strain, counter-screen for P. falciparum growth inhibition project (AID 2304).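 Also: 0% = vehicle and 100% = reference inhibitor.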 The following applies: P. falciparum 3D7 crude extract, LDH APAD/NBT absorbance; at 2 µM; stronger effect = higher value.
Sequence of L-lactate dehydrogenase (Plasmodium falciparum (isolate CDC / Honduras)) (Q27743 whole entry, looked up): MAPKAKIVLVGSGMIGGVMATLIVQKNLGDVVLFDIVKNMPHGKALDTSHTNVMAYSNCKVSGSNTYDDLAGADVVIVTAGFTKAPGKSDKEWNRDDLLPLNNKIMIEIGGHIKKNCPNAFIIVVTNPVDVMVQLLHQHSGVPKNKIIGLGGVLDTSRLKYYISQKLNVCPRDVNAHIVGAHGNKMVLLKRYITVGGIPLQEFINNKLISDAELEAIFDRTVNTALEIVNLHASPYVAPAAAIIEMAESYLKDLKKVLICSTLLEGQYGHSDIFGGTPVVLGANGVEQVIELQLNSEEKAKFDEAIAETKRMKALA
Experiment [4] in a line: inhibition of 3D7 malaria parasite growth – strain 3D7 (AID 2306).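 Also: 0% = DMSO wells and 100% = chloroquine plus artemisinin control wells.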 The following applies: P. falciparum 3D7 erythrocytic growth, LDH absorbance, 72 h; at 2 µM; stronger effect = higher value.
Experiment [5] concerns the target Calcium-dependent protein kinase 1 (Plasmodium falciparum (isolate 3D7)) (UniProt P62344). Briefly: PfCDPK1 kinase inhibitors, biochemical, TCAMS library (AID 1159585; cut-off not given, nearly all actives have IC50 up to about 0.98 µM;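 also: inhibitors leave more ATP so luminescence rises with inhibition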). The following applies: recombinant PfCDPK1, Kinase-Glo ATP depletion luminescence.
The target in experiment [6] is Plasmodium falciparum protein kinase 6 (PK6, PF3D7_1337100) (UniProt Q8IDW1). Put plainly: PfPK6 kinase inhibitors, biochemical, TCAMS library (AID 1159586). The following applies: recombinant PfPK6, Kinase-Glo ATP depletion luminescence.
Sequence of Plasmodium falciparum protein kinase 6 (PK6, PF3D7_1337100) (Q8IDW1 1-305): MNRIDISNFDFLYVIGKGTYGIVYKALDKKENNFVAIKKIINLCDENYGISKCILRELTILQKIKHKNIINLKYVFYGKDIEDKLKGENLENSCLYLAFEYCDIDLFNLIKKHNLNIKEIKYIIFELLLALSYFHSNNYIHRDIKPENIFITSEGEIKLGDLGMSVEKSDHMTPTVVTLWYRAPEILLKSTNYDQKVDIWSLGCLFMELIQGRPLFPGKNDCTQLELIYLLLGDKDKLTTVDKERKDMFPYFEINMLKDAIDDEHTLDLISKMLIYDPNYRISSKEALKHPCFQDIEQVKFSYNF
Experiment [7] addresses Protein kinase 7 (PK7), Plasmodium falciparum 3D7 (PF3D7_0213400) (UniProt Q7YTF7). Briefly: inhibition of Plasmodium PK7 catalytic activity – biochemical, TCAMS antimalarial set, Kinase-Glo luminescence (AID 1159587). As to conditions: recombinant PfPK7, Kinase-Glo ATP depletion luminescence. (In general: Kinase-Glo measures the ATP left after a reaction by luminescence.)
Experiment [8] has as its target Calcium-dependent protein kinase 4 (Plasmodium falciparum (isolate 3D7)) (UniProt Q8IBS5). Put plainly: PfCDPK4 kinase inhibitors, biochemical, TCAMS library (AID 1159588; cut-off not given, nearly all actives have IC50 up to about 0.91 µM). As to conditions: recombinant PfCDPK4, Kinase-Glo ATP depletion luminescence.

Unmarked numbers belong to inactive results. For some assays here: Results with a measured potency or affinity are listed apart. Activity calls are given as the source filed them. Unless noted, no rule for the calls is given here.

What is called inhibition is the relative decrease from the control value, in per cent.

Sequence of Protein kinase 7 (PK7), Plasmodium falciparum 3D7 (PF3D7_0213400) (Q7YTF7 1-343): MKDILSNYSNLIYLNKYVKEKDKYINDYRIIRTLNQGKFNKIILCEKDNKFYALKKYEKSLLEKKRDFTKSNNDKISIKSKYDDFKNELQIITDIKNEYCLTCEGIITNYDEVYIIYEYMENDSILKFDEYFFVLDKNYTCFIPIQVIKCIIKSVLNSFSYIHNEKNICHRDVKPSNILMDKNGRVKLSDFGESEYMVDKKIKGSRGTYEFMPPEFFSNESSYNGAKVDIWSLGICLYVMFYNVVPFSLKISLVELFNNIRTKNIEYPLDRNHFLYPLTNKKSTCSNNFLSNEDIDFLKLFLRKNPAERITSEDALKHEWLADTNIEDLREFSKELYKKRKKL
Sequence of Calcium-dependent protein kinase 1 (Plasmodium falciparum (isolate 3D7)) (P62344 whole entry, looked up): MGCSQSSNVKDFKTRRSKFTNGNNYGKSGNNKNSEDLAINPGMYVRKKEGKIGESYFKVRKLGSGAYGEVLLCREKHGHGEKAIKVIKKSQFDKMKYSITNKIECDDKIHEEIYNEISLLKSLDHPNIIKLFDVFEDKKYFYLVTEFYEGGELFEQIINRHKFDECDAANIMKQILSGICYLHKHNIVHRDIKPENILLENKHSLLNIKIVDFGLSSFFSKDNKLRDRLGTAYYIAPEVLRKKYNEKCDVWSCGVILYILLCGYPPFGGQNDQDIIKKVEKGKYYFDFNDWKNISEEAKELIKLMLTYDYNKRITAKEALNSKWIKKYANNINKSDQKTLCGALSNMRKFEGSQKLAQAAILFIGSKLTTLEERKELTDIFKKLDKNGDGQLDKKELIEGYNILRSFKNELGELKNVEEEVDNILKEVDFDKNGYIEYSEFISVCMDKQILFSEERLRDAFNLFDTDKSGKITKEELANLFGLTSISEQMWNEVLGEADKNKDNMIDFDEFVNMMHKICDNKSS
Sequence of Calcium-dependent protein kinase 4 (Plasmodium falciparum (isolate 3D7)) (Q8IBS5 whole entry, looked up): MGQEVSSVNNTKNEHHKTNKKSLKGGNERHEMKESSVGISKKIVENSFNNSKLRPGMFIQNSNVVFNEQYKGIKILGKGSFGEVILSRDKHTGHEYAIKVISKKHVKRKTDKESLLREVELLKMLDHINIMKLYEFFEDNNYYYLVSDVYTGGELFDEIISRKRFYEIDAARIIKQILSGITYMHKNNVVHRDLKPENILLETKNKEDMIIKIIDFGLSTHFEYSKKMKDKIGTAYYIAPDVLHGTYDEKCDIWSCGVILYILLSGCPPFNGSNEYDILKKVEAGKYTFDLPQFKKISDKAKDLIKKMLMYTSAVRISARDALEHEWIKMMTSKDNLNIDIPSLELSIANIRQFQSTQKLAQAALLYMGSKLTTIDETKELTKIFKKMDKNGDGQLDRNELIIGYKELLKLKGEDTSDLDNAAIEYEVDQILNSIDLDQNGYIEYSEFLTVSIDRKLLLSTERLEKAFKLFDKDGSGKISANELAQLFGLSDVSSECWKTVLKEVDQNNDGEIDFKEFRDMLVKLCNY

Regarding `Cc1nc(-c2nc(N3CCC(C(N)=O)CC3)ncc2-c2ccsc2)sc1C`, the growth inhibition in experiment [1] was 33%; in experiment [4], 93% (active). The inhibition in experiment [2] was -8%; in experiment [3] it was -11%. Moreover, the outcome in experiment [5], in experiment [6], in experiment [7] and in experiment [8] was inactive.

For the compound `C[C@@H]1CN(CCCn2c3ccccc3c3ccc(C(=O)CCCN(C)C)cc32)C[C@H](C)N1`, the values for the growth inhibition in experiment [1] and in experiment [4] were 6% and 100% (active), respectively. Further, the inhibition was 26% in experiment [2] and 3% in experiment [3]. Further, the result in experiment [5], in experiment [6], in experiment [7] and in experiment [8] was inactive.

`CC(=O)Nc1nc(C(=O)Nc2cccc(-c3cccc(-c4nc5c(C)cccc5[nH]4)c3)c2)cs1`: the growth inhibition in experiment [1] is 94% (active); in experiment [4] it was 101% (active). Also, the inhibition is 28% in experiment [2] and -2% in experiment [3]. In addition, the result in experiment [5], in experiment [6], in experiment [7] and in experiment [8] was inactive.

Regarding `CCCOc1cccc(C(=O)N[C@@H](Cc2ccccc2)[C@H](O)CNCc2ccccc2OC)c1`, the growth inhibition was 61% (active) in experiment [1] and 95% (active) in experiment [4]. Moreover, the inhibition is 11% in experiment [2] and 0% in experiment [3]. Further, the outcome in experiment [5], in experiment [6], in experiment [7] and in experiment [8] was inactive.

`Cc1c(C)c2c(c(C)c1O)CC[C@](C)(C(=O)N1CCC(CCN3CCC(c4c[nH]c5ccccc45)CC3)CC1)O2`: the growth inhibition in experiment [1] was 74% (active); in experiment [4] it was 99% (active). Further, the inhibition in experiment [2] is 31%; in experiment [3], 0%. For the same compound, the outcome in experiment [5], in experiment [6], in experiment [7] and in experiment [8] was inactive.

With `Nc1c2c(nc3ccc(NC(=O)c4ccccc4)cc13)CCCC2`, the growth inhibition was 8% in experiment [1] and 99% (active) in experiment [4]. Further, the inhibition in experiment [2] is 0%; in experiment [3], -8%. Moreover, the outcome in experiment [5], in experiment [6], in experiment [7] and in experiment [8] was inactive.

On to `COc1cccc(C=NNc2cc(C)nc3c(OC)cccc23)c1`, for which the growth inhibition in experiment [1] was 58% (active); in experiment [4], 99% (active). Also, the inhibition in experiment [2] was 6%; in experiment [3], -6%. For the same compound, the result in experiment [5], in experiment [6], in experiment [7] and in experiment [8] was inactive.

For `CC(C)n1c(CC2CCN(CC3CCN(C(=O)/C=C/c4ccc(Cl)c(Cl)c4)CC3)CC2)nc2ccccc21`, the growth inhibition is 23% in experiment [1] and 101% (active) in experiment [4]. For the same compound, the inhibition was 19% in experiment [2] and -3% in experiment [3]. For the same compound, the outcome in experiment [5], in experiment [6], in experiment [7] and in experiment [8] was inactive.

`COc1cc(C)nc2ccc(NC(=O)Nc3cccc4ccccc34)cc12`: the growth inhibition in experiment [1] was 48%; in experiment [4], 91% (active). Also, the inhibition in experiment [2] was 27%; in experiment [3], -3%. In addition, the outcome in experiment [5], in experiment [6], in experiment [7] and in experiment [8] was inactive.

In the case of `CC1(C)N=C(N)N=C(N)N1OCc1cc(Cl)c(CON2C(N)=NC(N)=NC2(C)C)cc1Cl`, the growth inhibition in experiment [1] was 77% (active); in experiment [4], 94% (active). Besides, the inhibition in experiment [2] was 21%; in experiment [3], 3%. For the same compound, the outcome in experiment [5], in experiment [6], in experiment [7] and in experiment [8] was inactive.

For the compound `Cc1ccccc1C1CCN(c2ccc(C(=O)Nc3ccc(F)cc3)cn2)CC1`, the growth inhibition in experiment [1] and in experiment [4] was 96% (active) each time. The inhibition is 45% in experiment [2] and -1% in experiment [3]. The result in experiment [5], in experiment [6], in experiment [7] and in experiment [8] was inactive.

As for `CS(=O)(=O)c1ccc(CNCc2ccc(-c3cccc(-c4nc5ccccc5[nH]4)c3)cc2)cc1`, the results for the growth inhibition in experiment [1] and in experiment [4] were 88% (active) and 100% (active), respectively. Besides, the inhibition was 17% in experiment [2] and -7% in experiment [3]. Also, the outcome in experiment [5], in experiment [6], in experiment [7] and in experiment [8] was inactive.

For the compound `CC(C)CNCc1cccc(-c2ccc(CN(CCCN3CCN(C)CC3)C(=O)CCC3CCCC3)cc2)c1`, the growth inhibition is 89% (active) in experiment [1] and 98% (active) in experiment [4]. For the same compound, the inhibition in experiment [2] is 82% (active); in experiment [3], 0%. Moreover, the result in experiment [5], in experiment [6], in experiment [7] and in experiment [8] was inactive.

`O=C(Nc1cccc(F)c1)c1ccc(C(=O)NC2CCN(CC3CCCCC3)C2)cc1` (configuration not stated): the growth inhibition in experiment [1] was 15%; in experiment [4], 96% (active). Also, the inhibition was 16% in experiment [2] and -3% in experiment [3]. Further, the result in experiment [5], in experiment [6], in experiment [7] and in experiment [8] was inactive.

Regarding `O=C(Nc1cccnc1)c1cc(-c2cccnc2)nc2ccc(Cl)cc12`, the figures for the growth inhibition in experiment [1] and in experiment [4] were 50% (active) and 97% (active), respectively. The inhibition was 45% in experiment [2] and -6% in experiment [3]. The result in experiment [5], in experiment [6], in experiment [7] and in experiment [8] was inactive.

On to `O=[N+]([O-])c1ccccc1C=NNc1c2c(nc3ccccc13)CCCC2`, for which the growth inhibition in experiment [1] was 99% (active); in experiment [4], 97% (active). The inhibition in experiment [2] was -2%; in experiment [3], -3%. Besides, the outcome in experiment [5], in experiment [6], in experiment [7] and in experiment [8] was inactive.

For `CC(C)CNC(=O)c1ccnc(-c2ccc(CNC3Cc4ccccc4C3)cc2)c1`, the growth inhibition in experiment [1] was 29%; in experiment [4] it was 99% (active). For the same compound, the figures for the inhibition in experiment [2] and in experiment [3] were 25% and -5%, respectively. The result in experiment [5], in experiment [6], in experiment [7] and in experiment [8] was inactive.

Turning to `COc1cc2ccccc2c(CON2C(N)=NC(N)=NC2(C)C)c1OC`, the growth inhibition was 10% in experiment [1] and 96% (active) in experiment [4]. The inhibition in experiment [2] is 2%; in experiment [3], 1%. The result in experiment [5], in experiment [6], in experiment [7] and in experiment [8] was inactive.

For `c1cc(CNCc2ccc3c(c2)OCO3)cc(-c2cccc(CNc3ccc4ncccc4c3)c2)c1`, the growth inhibition is 27% in experiment [1] and 98% (active) in experiment [4]. In addition, the figures for the inhibition in experiment [2] and in experiment [3] were 18% and -4%, respectively. For the same compound, the result in experiment [5], in experiment [6], in experiment [7] and in experiment [8] was inactive.

(Values after PubChem BioAssay.)
